The target of test [1] is Serine/threonine-protein kinase 26 (Homo sapiens) (UniProt Q9P289). Particulars: at 1 µM.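 Further: mean inhibition of MST4 kinase activity, reported from the GSK PKIS inhibitor-set screening panel.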
The target in test [2] is Serine/threonine-protein kinase PAK 1 (Homo sapiens) (UniProt Q13153). Particulars: at 0.1 µM.
For test [3] the target is unchanged. Particulars: at 1 µM.
Test [4] concerns the target Serine/threonine-protein kinase PAK 2 (Homo sapiens) (UniProt Q13177). To be noted: at 0.1 µM.
Test [5] has the same target. Particulars: at 1 µM.
The target in test [6] is Serine/threonine-protein kinase PAK 3 (Homo sapiens) (UniProt O75914). Particulars: at 0.1 µM.
For test [7] the target is unchanged. To be noted: at 1 µM.
Test [8] has as its target Serine/threonine-protein kinase PAK 5 (Homo sapiens) (UniProt Q9P286). To be noted: at 0.1 µM.
For test [9] the target is unchanged. Particulars: at 1 µM.
For test [10], the target named is Serine/threonine-protein kinase PAK 6 (Homo sapiens) (UniProt Q9NQU5). To be noted: at 0.1 µM.
Test [11] shares this target. Particulars: at 1 µM.
In test [12] the test system is Tyrosine-protein kinase ABL1 (Homo sapiens), P00519 [E255K]. To be noted: at 0.1 µM.
For test [13] the test system is unchanged. Particulars: at 1 µM.
For test [14], the system named is Tyrosine-protein kinase ABL1 (Homo sapiens), P00519 [H396P]. To be noted: at 0.1 µM.
The test system is the same in test [15]. Particulars: at 1 µM.
For test [16], the system named is Tyrosine-protein kinase ABL1 (Homo sapiens), P00519 [M351T]. To be noted: at 0.1 µM.
Test [17] shares this test system. Particulars: at 1 µM.
The subject of test [18] is Tyrosine-protein kinase ABL1 (Homo sapiens), P00519 [Q252H]. To be noted: at 0.1 µM.
For test [19] the test system is unchanged. Particulars: at 1 µM.
Test [20] deals with Tyrosine-protein kinase ABL1 (Homo sapiens), P00519 [T315I]. Particulars: at 0.1 µM.

Chain of Serine/threonine-protein kinase PAK 2 (Homo sapiens) (Q13177 whole entry): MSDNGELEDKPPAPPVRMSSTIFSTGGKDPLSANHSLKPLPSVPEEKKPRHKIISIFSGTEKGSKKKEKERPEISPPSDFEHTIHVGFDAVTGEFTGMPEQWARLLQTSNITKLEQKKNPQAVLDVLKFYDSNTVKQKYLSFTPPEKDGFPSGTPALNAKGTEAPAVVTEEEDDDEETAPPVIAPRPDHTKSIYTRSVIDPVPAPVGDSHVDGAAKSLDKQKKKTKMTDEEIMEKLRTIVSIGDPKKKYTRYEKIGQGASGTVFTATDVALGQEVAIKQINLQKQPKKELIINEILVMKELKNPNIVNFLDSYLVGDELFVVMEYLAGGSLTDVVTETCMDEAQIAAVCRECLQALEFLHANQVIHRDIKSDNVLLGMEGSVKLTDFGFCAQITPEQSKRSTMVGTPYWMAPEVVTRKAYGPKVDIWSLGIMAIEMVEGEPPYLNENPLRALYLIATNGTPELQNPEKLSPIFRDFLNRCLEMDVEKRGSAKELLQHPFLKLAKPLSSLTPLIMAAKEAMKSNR
Chain of Serine/threonine-protein kinase PAK 3 (Homo sapiens) (O75914 whole entry, looked up): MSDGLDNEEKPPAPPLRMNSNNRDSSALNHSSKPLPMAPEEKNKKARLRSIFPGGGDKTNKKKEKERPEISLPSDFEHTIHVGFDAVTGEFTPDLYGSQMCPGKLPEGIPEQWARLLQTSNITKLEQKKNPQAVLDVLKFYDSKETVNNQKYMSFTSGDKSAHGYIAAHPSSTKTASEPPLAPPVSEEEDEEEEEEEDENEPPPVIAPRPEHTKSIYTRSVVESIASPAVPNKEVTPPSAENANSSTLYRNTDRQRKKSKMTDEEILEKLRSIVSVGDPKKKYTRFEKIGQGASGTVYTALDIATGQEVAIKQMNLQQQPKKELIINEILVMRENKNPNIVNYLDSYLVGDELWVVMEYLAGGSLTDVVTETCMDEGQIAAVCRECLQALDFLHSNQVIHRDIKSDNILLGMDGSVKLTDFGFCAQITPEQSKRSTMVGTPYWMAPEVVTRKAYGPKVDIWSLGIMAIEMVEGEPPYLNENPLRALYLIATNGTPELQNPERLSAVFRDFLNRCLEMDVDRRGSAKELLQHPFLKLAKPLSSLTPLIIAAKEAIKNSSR
Chain of Serine/threonine-protein kinase PAK 5 (Homo sapiens) (Q9P286 whole entry, looked up): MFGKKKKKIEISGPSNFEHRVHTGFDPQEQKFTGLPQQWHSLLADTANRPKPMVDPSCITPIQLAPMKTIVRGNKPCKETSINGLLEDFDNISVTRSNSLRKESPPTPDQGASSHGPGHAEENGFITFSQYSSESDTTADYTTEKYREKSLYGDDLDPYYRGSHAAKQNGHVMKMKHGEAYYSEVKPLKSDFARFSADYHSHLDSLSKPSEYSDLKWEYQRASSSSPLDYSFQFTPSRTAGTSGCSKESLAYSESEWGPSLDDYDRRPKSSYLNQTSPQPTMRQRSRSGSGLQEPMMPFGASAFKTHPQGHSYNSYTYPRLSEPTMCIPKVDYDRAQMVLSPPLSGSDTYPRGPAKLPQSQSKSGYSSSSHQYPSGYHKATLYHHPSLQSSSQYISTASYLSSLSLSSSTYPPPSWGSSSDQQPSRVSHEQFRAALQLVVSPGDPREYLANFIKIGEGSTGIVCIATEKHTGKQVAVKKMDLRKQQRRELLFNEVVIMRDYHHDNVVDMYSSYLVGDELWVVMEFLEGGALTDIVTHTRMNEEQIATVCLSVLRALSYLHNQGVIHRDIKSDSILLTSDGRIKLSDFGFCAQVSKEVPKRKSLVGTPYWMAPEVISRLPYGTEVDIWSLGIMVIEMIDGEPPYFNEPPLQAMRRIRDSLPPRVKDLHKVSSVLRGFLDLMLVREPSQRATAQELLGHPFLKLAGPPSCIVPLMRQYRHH
Chain of Serine/threonine-protein kinase PAK 6 (Homo sapiens) (Q9NQU5 whole entry, looked up): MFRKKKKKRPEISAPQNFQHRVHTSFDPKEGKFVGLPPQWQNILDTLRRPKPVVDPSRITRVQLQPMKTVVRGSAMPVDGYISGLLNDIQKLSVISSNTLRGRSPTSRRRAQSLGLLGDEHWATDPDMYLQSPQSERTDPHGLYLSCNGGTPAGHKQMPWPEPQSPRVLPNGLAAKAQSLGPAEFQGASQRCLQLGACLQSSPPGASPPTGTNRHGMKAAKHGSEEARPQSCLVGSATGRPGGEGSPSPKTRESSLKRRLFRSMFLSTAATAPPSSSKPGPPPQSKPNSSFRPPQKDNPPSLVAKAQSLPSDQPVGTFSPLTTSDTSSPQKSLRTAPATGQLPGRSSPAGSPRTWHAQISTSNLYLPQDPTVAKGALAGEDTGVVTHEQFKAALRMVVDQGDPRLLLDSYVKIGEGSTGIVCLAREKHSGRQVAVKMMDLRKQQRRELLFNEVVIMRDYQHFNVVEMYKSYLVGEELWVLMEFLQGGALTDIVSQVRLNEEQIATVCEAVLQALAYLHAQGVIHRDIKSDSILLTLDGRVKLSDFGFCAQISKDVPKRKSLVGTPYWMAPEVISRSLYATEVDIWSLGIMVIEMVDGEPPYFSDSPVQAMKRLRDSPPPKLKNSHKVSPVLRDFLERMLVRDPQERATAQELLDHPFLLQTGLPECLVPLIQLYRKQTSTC
Chain of Serine/threonine-protein kinase 26 (Homo sapiens) (Q9P289 2-416 limits assumed): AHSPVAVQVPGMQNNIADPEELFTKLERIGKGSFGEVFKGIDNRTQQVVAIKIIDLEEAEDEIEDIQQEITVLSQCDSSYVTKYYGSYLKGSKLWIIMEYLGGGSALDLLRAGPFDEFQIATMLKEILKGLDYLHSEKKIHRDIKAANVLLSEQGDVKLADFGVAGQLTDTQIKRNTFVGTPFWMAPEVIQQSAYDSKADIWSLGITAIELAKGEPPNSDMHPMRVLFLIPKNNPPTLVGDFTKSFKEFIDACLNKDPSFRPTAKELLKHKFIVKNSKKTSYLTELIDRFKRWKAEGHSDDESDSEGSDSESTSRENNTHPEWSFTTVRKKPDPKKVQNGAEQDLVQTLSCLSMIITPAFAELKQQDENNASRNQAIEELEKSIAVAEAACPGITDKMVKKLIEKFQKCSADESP
Chain of Serine/threonine-protein kinase PAK 1 (Homo sapiens) (Q13153 whole entry): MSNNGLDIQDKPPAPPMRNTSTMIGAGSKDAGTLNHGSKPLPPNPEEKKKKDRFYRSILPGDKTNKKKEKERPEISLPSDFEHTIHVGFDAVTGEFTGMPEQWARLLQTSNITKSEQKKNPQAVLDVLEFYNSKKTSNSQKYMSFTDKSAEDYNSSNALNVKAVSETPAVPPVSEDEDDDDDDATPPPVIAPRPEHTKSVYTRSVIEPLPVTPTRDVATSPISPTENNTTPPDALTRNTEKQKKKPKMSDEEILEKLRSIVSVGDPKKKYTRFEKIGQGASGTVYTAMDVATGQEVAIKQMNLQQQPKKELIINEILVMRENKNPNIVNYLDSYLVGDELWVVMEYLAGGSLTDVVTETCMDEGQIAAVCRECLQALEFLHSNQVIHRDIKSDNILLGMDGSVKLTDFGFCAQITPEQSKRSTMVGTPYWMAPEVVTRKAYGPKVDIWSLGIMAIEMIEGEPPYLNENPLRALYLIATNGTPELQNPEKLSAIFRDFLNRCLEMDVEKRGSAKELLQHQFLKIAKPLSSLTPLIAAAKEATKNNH

With `NS(=O)(=O)c1cccc(-c2cc3ccncc3cc2OCc2ccccc2)c1`, the inhibition (as a rule, the relative decrease from the control value, in per cent) in test [1] was -3.77%; in test [2] it was 7.59%; in [3], 6.92%; in [4], 3.01%; in [5], 2.6%; in test [6], 4.78%. The inhibition in test [7] was 7.31%; in [8], -0.43%; in [9], -0.51%; in [10] it was -0.02%; in test [11], -4%; in test [12] it was 1.9%. For the same molecule, the inhibition in test [13] turned out to be 4.18%; in test [14], 4.37%; in [15], 9.55%; in test [16] it was 3.86%; in test [17] it was 8.19%; in test [18], 3.13%. In addition, the inhibition in [19] came to 6.44%; in [20], 3.3%.

On to `CCOc1nccc2c1nc(-c1nonc1N)n2CC`, for which the inhibition in [1] is -0.82%; in [2] it was 5.11%; in test [3], 2.07%; in [4] it was 0.86%; in test [5], 1.74%; in test [6], 3.24%. For the same molecule, the inhibition in test [7] was determined as 4.4%; in test [8], 7.54%; in test [9], 6.11%; in [10], 5.85%; in test [11] it was 12.4%; in test [12], 1.66%. Moreover, the inhibition in [13] turned out to be 3.45%; in test [14], 1.16%; in test [15] it was 6.55%; in [16], 1.78%; in test [17] it was 5.68%; in [18] it was 2.67%. Moreover, the inhibition in test [19] came out at 6.45%; in [20] it was 1.75%.

With `c1ccc(Cc2nc3ccc(Nc4ncnc5ccccc45)cc3[nH]2)cc1`, the inhibition is -0.26% in test [1]; 4.28% in test [2]; 3.15% in test [3]; 2.47% in [4]; 2.26% in test [5]; 3.68% in [6]. For the same molecule, the inhibition in test [7] was 4.32%; in [8], 5.6%; in test [9], 7.77%; in test [10], -3.41%; in test [11], 7.47%; in test [12] it was 2.13%. For the same molecule, the inhibition amounted to 4.34% in test [13]; 1.27% in test [14]; 3.84% in test [15]; 0.27% in test [16]; 5.2% in test [17]; 4.19% in [18]. In addition, the values for the inhibition in [19] and in [20] were 6.39% and 2.12%, respectively.

Regarding `Cc1ccc(O)cc1Nc1ccnc2ccc(S(C)(=O)=O)cc12`, the inhibition in test [1] was -0.56%; in test [2] it was 9.27%; in test [3], 13.3%; in [4] it was 2.82%; in [5], 2.56%; in [6], 5.79%. Further, the inhibition in [7] is 6.05%; in [8], 1.8%; in test [9], 8.34%; in test [10] it was -3.21%; in test [11], 4.09%; in test [12], 94.4%. The inhibition in [13] worked out at 95.8%; in [14], 94.8%; in test [15] it was 96.4%; in test [16], 90.6%; in test [17], 94.3%; in test [18], 93%. Besides, the inhibition came out at 96.3% in test [19] and 3.68% in [20].

In the case of `CN(C)c1cc2c(Nc3ccc4c(cnn4Cc4ccccc4)c3)ncnc2cn1`, the inhibition was -0.54% in test [1]; 6.36% in test [2]; 6.67% in test [3]; 0.73% in test [4]; 0.51% in test [5]; 3.07% in test [6]. Besides, the inhibition in [7] was 3.39%; in [8], -1.52%; in test [9], -2.02%; in test [10] it was 4.32%; in [11], -3.27%; in test [12], 1.1%. Moreover, the inhibition in test [13] is 1.85%; in [14], 0.57%; in test [15], 0.96%; in [16] it was -0.53%; in test [17], 1.01%; in test [18], 0.79%. For the same molecule, the inhibition is 3.55% in test [19] and -1.13% in test [20].

Turning to `O=C(Nc1ccc(Oc2ccc3[nH]c(NC(=O)c4ccco4)nc3c2)cc1)Nc1cc(C(F)(F)F)ccc1F`, the inhibition in test [1] is 0.33%; in test [2], -2.95%; in test [3], -0.15%; in test [4], 0.17%; in test [5] it was 0.57%; in test [6], -0.21%. Also, the inhibition turned out to be 0.34% in [7]; 6.4% in test [8]; 6.36% in test [9]; 2.79% in [10]; 6.45% in [11]; 15.2% in test [12]. Besides, the inhibition in [13] was found to be 67.1%; in test [14], 60.1%; in test [15] it was 92%; in test [16], 72.4%; in [17] it was 93.2%; in [18], 68.6%. The inhibition turned out to be 91.6% in [19] and 76.3% in test [20].

With `CN(c1ccc(NC(=O)Nc2ccc(OC(F)(F)F)cc2)cc1)c1ccnc(Nc2cccc(S(N)(=O)=O)c2)n1`, the inhibition in [1] was -3.21%; in test [2], 1.61%; in [3] it was -0.37%; in test [4] it was 0.53%; in test [5], -1.63%; in [6], 2.32%. Also, the inhibition in test [7] is 0.7%; in test [8], -3.24%; in [9], 1.16%; in [10], -3.33%; in test [11], -2%; in test [12] it was 17.2%. For the same molecule, the inhibition in test [13] turned out to be 65.3%; in test [14], 47.6%; in test [15] it was 86.9%; in [16], 64.9%; in [17], 91.2%; in test [18], 65.8%. Further, the inhibition is 90.2% in [19] and 48.7% in [20].

In the case of `OCc1ccc(-c2nc(-c3ccccn3)c(-c3ccc4c(c3)OCO4)[nH]2)cc1`, the inhibition in test [1] was -2.75%; in test [2], 3.25%; in [3] it was 7.25%; in test [4], 2.61%; in test [5] it was 2.79%; in test [6] it was 4.79%. Further, the inhibition in test [7] was 5.17%; in [8], 1.77%; in [9], 0.71%; in [10] it was 3.79%; in [11], 5.51%; in [12] it was 4%. Also, the inhibition in test [13] is 3.72%; in [14], 2.95%; in test [15], 3.25%; in test [16] it was 1.06%; in test [17], 2.45%; in [18], 3.06%. In addition, the inhibition in test [19] amounted to 3.19%; in test [20], 1.99%.

Consider `COc1cc2ncn(-c3cc(OCc4ccccc4S(C)(=O)=O)c(C#N)s3)c2cc1OC`, for which the inhibition in test [1] came out at 0.22%; in test [2] it was 6.88%; in [3], 5.61%; in test [4], 0.99%; in test [5], 2.17%; in [6], 4.63%. For the same molecule, the inhibition in [7] worked out at 5.52%; in test [8] it was 3.87%; in [9] it was 4.97%; in [10], 4.22%; in test [11] it was 9.78%; in test [12] it was 9.96%. In addition, the inhibition in test [13] is 46.7%; in test [14], 12.2%; in test [15] it was 49.5%; in test [16], 9.97%; in [17], 49.6%; in [18] it was 10%. Besides, the inhibition in test [19] stood at 43.9%; in test [20] it was 6.41%.

Regarding `COc1cc(Nc2nccc(-c3cnn4ncccc34)n2)cc(OC)c1`, the inhibition in [1] was 4.52%; in test [2], -0.14%; in test [3], 2.57%; in [4], -0.1%; in test [5], 2.59%; in test [6], 0.77%. Further, the inhibition is 3.43% in [7]; -6.63% in test [8]; 9.42% in test [9]; -2.46% in test [10]; -1.82% in test [11]; 6.96% in test [12]. Moreover, the inhibition in [13] is 46%; in test [14], 11.9%; in test [15], 59.5%; in [16], 13.7%; in [17], 63.4%; in test [18], 18%. Further, the inhibition in [19] was 68.6%; in test [20] it was 5.15%.

Consider `O=C1Nc2ccccc2/C1=C/Nc1ccc2[nH]c(=O)[nH]c2c1`, for which the inhibition in test [1] was 2.72%; in test [2], 10.5%; in [3], 7.51%; in [4], 0.87%; in [5], 1.53%; in [6] it was 7.05%. The inhibition in [7] is 5.03%; in test [8] it was 5.25%; in test [9], 3.2%; in test [10], -6.58%; in [11] it was -6.29%; in [12] it was 7.84%. Besides, the inhibition worked out at 15% in [13]; 7.55% in test [14]; 23.4% in test [15]; 4.2% in [16]; 24.6% in test [17]; 8.42% in test [18]. For the same molecule, the inhibition in [19] was 26%; in [20] it was 4.38%.

As for `COc1ccc(-c2nn3ncccc3c2-c2ccnc(Nc3cccc(C(F)(F)F)c3)n2)cc1`, the inhibition in test [1] was -0.52%; in [2], 6.36%; in test [3], 5.19%; in [4], 0.91%; in test [5] it was -0.8%; in test [6], 3.37%. Moreover, the inhibition is 3.1% in [7]; 1.8% in [8]; 1.57% in test [9]; -2.15% in [10]; -2.65% in test [11]; 1.06% in test [12]. For the same molecule, the inhibition in test [13] turned out to be 3.04%; in [14], 3.97%; in [15], 7.02%; in test [16], 2.28%; in test [17] it was 27%; in [18], 2.67%. Further, the inhibition in test [19] was 17.5%; in test [20], 2.45%.

Values taken from ChEMBL document CHEMBL1961873, “Compounds: GSK PKIS; Assays: Nanosyn kinase panel” (2012).
